Test results reported in PubChem BioAssay (Tox21).
Results filed as inconclusive are left out. The source made the active and inactive calls. Unless noted, calls come from the whole dose curve; as a rule, active = well fitted curve in the direction sought with a large enough effect in the repeat runs; inconclusive = weak or mixed curves; inactive = no such curve, though single readings can be large; an effect the other way counts as inactive or inconclusive.

How the values were obtained:
[1] = qHTS assay to identify small molecule antagonists of the vitamin D receptor (VDR) signaling pathway - cell viability counter screen (AID 743225); note: nearly all actives have a fitted effect of over 50% in size
How it was run: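 VDR-bla HEK 293T cells, 4 h pre-incubation at 37C, then compound plus 1-alpha,25-dihydroxyvitamin D3 (3 nM final) for 16 h. After the beta-lactamase FRET read, CellTiter-Glo was added to the same wells; luminescence after 30 min at room temperature.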

[2] = qHTS assay to identify small molecule agonists of the NFkB signaling pathway (AID 1159509; active = well fitted curve in the direction sought with a large enough effect in the signal ratio in the repeat runs, not every such curve was filed as active; the % refers to the signal ratio; note: series mostly up to about 61 µM)
How it was run: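 Pathway activation was measured in ME-180 cells stably expressing beta-lactamase under NF-kB response element control. Substrate cleavage was read as the 460/530 nm emission shift after 5 hr compound incubation.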

[3] = qHTS assay to identify small molecule agonists of the NFkB signaling pathway - cell viability counter screen (AID 1159515; calls by dose curve; note: series mostly up to about 61 µM; nearly all actives have a fitted effect of over 55% in size)
How it was run: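 ME-180 NFkB-bla cells, 2,000/well; overnight attach; compound 5 hr, 37 C/5% CO2; LiveBLAzer substrate 1.5 hr RT; then CellTiter-Glo in same wells, 30 min RT, luminescence read.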

[4] = qHTS assay to identify small molecule agonists of the endoplasmic reticulum stress response signaling pathway (AID 1159516; active = well fitted activation curve with a large enough effect in the signal ratio in the repeat runs, not every such curve was filed as active; the % refers to the signal ratio)
How it was run: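 HeLa ESRE-bla reporter line; cpd 5 h, 37 C/5% CO2; LiveBLAzer B/G FRET substrate 2 h RT; ex 405, em 460/530 nm.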

[5] = qHTS assay to identify small molecule antagonists of the retinoid-related orphan receptor gamma (ROR-gamma) signaling pathway - cell viability counter screen (AID 1159520); note: nearly all actives have a fitted effect of over 50% in size
How it was run: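 Tet-on ROR gamma CHO cells were given compounds for 2 hr, then doxycycline hyclate at 1 uM final, and incubated 16 hr at 37 C. Viability was measured as ATP content by CellTiter-Glo luminescence.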

[6] = target: Nuclear receptor ROR-gamma (Homo sapiens) (UniProt P51449); assay: qHTS assay to identify small molecule antagonists of the retinoid-related orphan receptor gamma (ROR-gamma) signaling pathway (AID 1159521;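 note: CHO cells with doxycycline inducible ROR-gamma driving an RORE luciferase reporter; top concentration of the series differs between compounds; nearly all actives have a fitted effect of over 50% in size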)
How it was run: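 Tet-on RORγ CHO cells carrying a ROR response element–luciferase reporter were pretreated with compounds for 2 h, then induced with 1 uM (final) doxycycline hyclate for 16 h at 37 C. Antagonism was read as decreased ONE-Glo luminescence.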

[7] = qHTS assay to identify small molecule agonists of the AP-1 signaling pathway - cell viability counter screen (AID 1159525; calls by dose curve; note: nearly all actives have a fitted effect of over 55% in size)
How it was run: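 Same-well cytotoxicity counter screen of the Tox21 10K library in ME-180 cells. The readout is ATP-dependent luminescence after 5 h compound treatment. Data are normalised to DMSO and tetra n-octyl ammonium bromide controls.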

[8] = qHTS assay to identify small molecule agonists of the AP-1 signaling pathway (AID 1159526; calls by dose curve)
[9] = target: Retinoic acid receptor RXR-alpha (Homo sapiens) (UniProt P19793); assay: qHTS assay to identify small molecule agonists of the RXR signaling pathway (AID 1159527; calls by dose curve; note: nearly all actives have a fitted effect of over 35% in size)
Sequence of Retinoic acid receptor RXR-alpha (Homo sapiens) (P19793 whole entry, looked up): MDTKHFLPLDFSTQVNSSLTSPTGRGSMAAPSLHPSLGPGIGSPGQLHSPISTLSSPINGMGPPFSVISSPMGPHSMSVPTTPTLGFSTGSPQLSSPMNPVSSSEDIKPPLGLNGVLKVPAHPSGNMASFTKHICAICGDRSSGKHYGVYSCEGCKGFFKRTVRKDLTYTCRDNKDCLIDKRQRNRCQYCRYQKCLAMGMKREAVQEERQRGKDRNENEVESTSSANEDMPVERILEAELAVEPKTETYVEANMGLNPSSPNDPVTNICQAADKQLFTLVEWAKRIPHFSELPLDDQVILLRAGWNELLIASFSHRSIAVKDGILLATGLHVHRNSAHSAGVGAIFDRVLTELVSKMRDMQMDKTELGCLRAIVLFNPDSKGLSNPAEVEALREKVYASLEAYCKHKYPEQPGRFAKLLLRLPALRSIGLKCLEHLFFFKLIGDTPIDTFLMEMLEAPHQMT
How it was run: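 GeneBLAzer RXR-alpha-UAS-bla HEK 293T cells in medium with 2% charcoal-stripped FBS, pre-incubated 5 hr at 37 C, then exposed to compounds 16 hr. Beta-lactamase reporter read by FRET substrate, 2 hr room temperature, 460/530 nm emission.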

[10] = qHTS assay to identify small molecule agonists of the RXR signaling pathway - cell viability counter screen (AID 1159529); note: series mostly up to about 77 µM; nearly all actives have a fitted effect of over 50% in size
How it was run: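 RXR-alpha-UAS-bla HEK 293T cells in medium with 2% charcoal-stripped FBS were preincubated 5 hr, then exposed to compounds for 16 hr at 37 C. Viability was read as CellTiter-Glo luminescence after 30 min at room temperature.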

[11] = qHTS assay to identify small molecule antagonists of the retinoid acid receptor (RAR) signaling pathway - cell viability counter screen (AID 1159551); note: nearly all actives have a fitted effect of over 35% in size
How it was run: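 C3RL4 RARE-luciferase line; cpds + retinol 1 uM final, 6 h, 37 C/5% CO2; CellTiter-Glo ATP luminescence, 30 min RT.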

[12] = qHTS assay to identify small molecule antagonists of the retinoic acid receptor (RAR) signaling pathway (AID 1159552; note: nearly all actives have a fitted effect of over 50% in size)
How it was run: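 RARE-luc C3RL4 cells; cpds + 1 uM (final) retinol, 6 hr, 37 C/5% CO2; luciferase reagent, 30 min RT, luminescence readout. Inhibitors of retinol-driven signal scored.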

[13] = qHTS assay to identify small molecule agonists of the retinoic acid receptor (RAR) signaling pathway (AID 1159553); note: potency is the fitted concentration of half-maximal effect
How it was run: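 RARE-luc C3RL4 cells; overnight attachment 37 C/5% CO2; compound (DMSO) 6 hr; luciferase reagent, 30 min RT; luminescence read-out.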

[14] = qHTS assay to identify small molecule antagonists of the estrogen related receptor (ERR) signaling pathway from Tox21 library - cell viability counter screen (AID 1224834); note: nearly all actives have a fitted effect of over 30% in size; note: potency is the fitted concentration of half-maximal effect
How it was run: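 Multiplexed viability counter screen in ERR cells: 17.5 h compound exposure at 37 C, CellTiter-Fluor added, 30 min at 37 C/5% CO2, fluorescence read.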

Measured: Potency

CN1C(CSCC(F)(F)F)Nc2cc(Cl)c(S(N)(=O)=O)cc2S1(=O)=O (centres undefined)
inactive: [1] | [2] | [3] | [4] | [5] | [6] | [7] | [8] | [9] | [10] | [11] | [12] | [13] | [14]

CC(CN(CCN(CC(C)OCCO)CC(C)OCCO)CC(C)OCCO)OCCO (centres undefined)
inactive: [1] | [2] | [3] | [4] | [5] | [6] | [7] | [8] | [9] | [10] | [11] | [13] | [14]

Nc1nc(-c2ccc([N+](=O)[O-])cc2)cs1
inactive: [1] | [2] | [3] | [4] | [5] | [6] | [7] | [8] | [9] | [10] | [11] | [12] | [14]

Cc1ccc(S(=O)(=O)NC(=O)NC2CCCCC2)cc1
inactive: [1] | [2] | [3] | [4] | [5] | [6] | [7] | [8] | [9] | [10] | [11] | [12] | [13] | [14]

c1ccc(CNc2ncnc3c2ncn3C2CCCCO2)cc1 (centres undefined)
inactive: [1] | [2] | [3] | [4] | [5] | [6] | [7] | [8] | [9] | [10] | [11] | [14]
active: [13] 4.33 µM

Cc1ccc2c(c1)CCCN2
inactive: [1] | [2] | [3] | [4] | [5] | [6] | [7] | [8] | [9] | [10] | [11] | [12] | [13] | [14]

O=C(c1ccccc1)c1ccc(O)cc1
inactive: [1] | [2] | [3] | [4] | [5] | [6] | [7] | [8] | [9] | [10] | [11] | [12]
active: [14] 69.4 µM

Cc1cn([C@H]2C[C@H](F)[C@@H](CO)O2)c(=O)[nH]c1=O
inactive: [1] | [2] | [3] | [4] | [5] | [6] | [7] | [8] | [9] | [10] | [11] | [13] | [14]

CC(=O)N[C@@H](Cc1ccc(O)cc1)C(=O)O
inactive: [1] | [2] | [3] | [4] | [5] | [6] | [7] | [8] | [9] | [10] | [11] | [12] | [13] | [14]

CC(C)(C(=O)c1cccnc1)c1cccnc1
inactive: [1] | [2] | [3] | [4] | [5] | [6] | [7] | [8] | [9] | [10] | [11] | [12] | [13] | [14]

[Cl][Nd]([Cl])[Cl]
inactive: [1] | [2] | [3] | [4] | [5] | [6] | [7] | [8] | [9] | [10] | [11] | [13] | [14]

O=C(c1ccccc1)C1CCC1
inactive: [1] | [2] | [3] | [4] | [5] | [6] | [7] | [8] | [9] | [10] | [11] | [12] | [14]

CC(C)C1CCC(C(=O)N[C@H](Cc2ccccc2)C(=O)O)CC1 (some centres undefined)
inactive: [1] | [2] | [3] | [4] | [5] | [6] | [7] | [8] | [9] | [10] | [11] | [12] | [13] | [14]

Nc1ccc(S(=O)(=O)NCc2ccccc2)cc1
inactive: [2] | [3] | [4] | [5] | [6] | [7] | [8] | [9] | [10] | [11] | [12] | [13] | [14]

CC(C)COC(=O)COc1cc(Cl)c(Cl)cc1Cl
inactive: [1] | [2] | [3] | [4] | [5] | [6] | [7] | [8] | [9] | [10] | [11] | [12] | [13] | [14]

O=C1OC[C@H](Cc2cccc(O)c2)[C@H]1Cc1cccc(O)c1
inactive: [1] | [2] | [3] | [4] | [5] | [6] | [7] | [8] | [9] | [10] | [11] | [12] | [13] | [14]

CCCCCC
inactive: [1] | [2] | [3] | [4] | [5] | [6] | [7] | [8] | [9] | [10] | [11] | [13] | [14]
